Source: PubChem (several laboratories)
Hits are enriched below; roughly 6.1% of the tested compounds scored in any of these assays.
M1 agonist: agonists of M1 muscarinic receptor; CHO-M1 cells, Fluo-4 calcium fluorescence, agonist mode; hits give high values; B-score at 10 µM; 64,000 compounds, 3% hits; AID 626;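 active = fluorescence rise, raw or as B-score row- and column-corrected plate score, outside the 99.7% band of its plate's samples, either direction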
M1 antagonist: blocks the rat M1 muscarinic receptor response to acetylcholine | B-score at 10 µM | AID 628 | P08482 | CHO-M1 cells, Fluo-4 calcium, ACh EC80 antagonist mode; hits give low values | 64,000 compounds, 3.4% hits;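 active = calcium fluorescence response, raw or row-and-column corrected B-score, differing from the plate sample mean either way at a set confidence level, mostly lower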
Cdc25B inh: inhibitors of human Cdc25B phosphatase; P30305; recombinant Cdc25B, OMFP fluorescence Ex485/Em525; inhibition, %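 (compounds tested at 10 µM final in the well)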; 65,000 compounds, 0.1% hits; AID 368; in the data active = inhibition above about 50%
DUSP1 inh: inhibitors of human MKP-1 phosphatase | recombinant MKP-1, OMFP hydrolysis fluorescence | 65,000 compounds, 0.15% hits | inhibition, %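 (compounds tested at a single concentration somewhere between 10 and 100 µM)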;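 active = inhibition above about 50%, limit read from the data; inconclusive = inhibition over screen mean plus 3 SD, below that limit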;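 also: 0% = DMSO max control wells and 100% = wells with enzyme stopped by NaOH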
MMP13 inh: inhibitors of human MMP13; P45452; MMP-13 fTHP FRET cleavage, Mca fluorescence; inhibition, % at 4 µM; 65,000 compounds, 0.07% hits; AID 570;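 active = inhibition above the mean of compound-free control plate wells plus 3 SD, cut at about 14% in these data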;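 also: 0% = DMSO wells and 100% = wells with reference MMP-13 inhibitor after basal subtraction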
Hsp90 block: displaces geldanamycin probe from tumor Hsp90 | P07900 | NCI-N417 lysate Hsp90, Cy3B-geldanamycin FP displacement | inhibition, % at 30 µM | 64,000 compounds, 0.35% hits | AID 429;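 active = inhibition above 50%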;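 also: 0% = tracer plus lysate wells and 100% = tracer alone without lysate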
M1 ag confirm: confirmation of rat M1 muscarinic receptor agonists; 1,700 compounds, 19% hits; shares compounds with M1 agonist; CHO-M1 cells, Fluo-4 calcium fluorescence, agonist mode; actives lie on both sides; fluorescence change (max-min) at 10 µM; AID 1488;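 active = fluorescence change differs from the solvent-only DMSO control mean at a set confidence level in both duplicate runs; inconclusive = differs from solvent-only control mean in just one of two runs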;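 also: an EC20 dose of acetylcholine follows compound addition during the same imaging run; raw fluorescence intensity difference in instrument units with no normalization to controls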
M4 agonist ctr: rat M4 muscarinic agonism, M1 counter-screen. CHO M4/Gqi5 cells, Fluo-4 calcium fluorescence, agonist mode; actives lie on both sides. 1,700 compounds, 9% hits. fluorescence change (max-min) at 10 µM. shares compounds with M1 agonist;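 active = fluorescence change differing from the plate's solvent-only control wells at 99.7% confidence in both duplicates, whether higher or lower; inconclusive = differs from solvent controls in only one of two duplicates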
Target sequence (P08485 whole entry, looked up): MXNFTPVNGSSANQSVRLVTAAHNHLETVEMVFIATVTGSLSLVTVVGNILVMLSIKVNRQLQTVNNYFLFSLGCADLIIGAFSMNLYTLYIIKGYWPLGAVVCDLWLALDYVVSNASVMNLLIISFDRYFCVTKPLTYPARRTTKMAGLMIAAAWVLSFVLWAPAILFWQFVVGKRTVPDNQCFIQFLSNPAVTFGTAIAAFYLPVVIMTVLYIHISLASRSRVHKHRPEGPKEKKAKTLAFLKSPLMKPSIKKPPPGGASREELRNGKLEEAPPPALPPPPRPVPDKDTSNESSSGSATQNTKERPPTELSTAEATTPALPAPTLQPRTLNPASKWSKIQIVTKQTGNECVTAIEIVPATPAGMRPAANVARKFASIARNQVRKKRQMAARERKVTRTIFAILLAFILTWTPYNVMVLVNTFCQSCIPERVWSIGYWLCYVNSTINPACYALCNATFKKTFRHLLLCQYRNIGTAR
The depositor's hits bear a star; ? = inconclusive; . = not tested or not shown.

SMILES | M1 agonist | M1 antagonist | Cdc25B inh | DUSP1 inh | MMP13 inh | Hsp90 block | M1 ag confirm | M4 agonist ctr
CCN1C(=O)c2cccc3c(S(=O)(=O)Nc4ccc(OC)cc4OC)ccc1c23 | 5.3* | -1.3 | -8 | 12 | 12 | 1 | -17 | -18
CCC(=O)N(CC)c1nc(-c2ccc(OC)cc2)cs1 | 46* | 0.68 | -8 | 2 | 3 | 3 | ? | -75*
CC(C)CN1C(=O)c2ccc(C(=O)Nc3ccncc3)cc2C1=O | 5.2* | -1.1 | 3 | -9 | 10 | -3 | -17 | -61
CSc1cccc(NS(=O)(=O)c2cccs2)c1 | 2.8* | 0.95 | 5 | 14 | -1 | -3 | -28* | -57
CCOC(=O)Cc1csc(NC(=O)CCNS(=O)(=O)c2ccc3c(c2)CCC(=O)N3)n1 | -1.4 | 0.16 | 11 | -1 | 3 | -4 | . | .
CCCCn1c(NC(C)=O)c(C#N)c2nc3ccccc3nc21 | 5.5* | 0.5 | 6 | -4 | -143 | -14 | 37 | -6.8
O=C(CSCc1cnn(-c2ccccc2)c1-n1cccc1)NCC1CCCO1 (configuration not stated) | -0.6 | -0.2 | -11 | 6 | -4 | 0 | . | .
COc1ccc(OC)c(S(=O)(=O)Nc2cnc3ccccc3c2)c1 | 0.0099 | -0.36 | -3 | 10 | 3 | -5 | . | .
O=C(NCC(c1cccnc1)N1CCN(c2ccc(F)cc2)CC1)c1cccc(Cl)c1 (configuration not stated) | 5.8* | -1.3 | 14 | -12 | 0 | 0 | ? | -51
CCc1c(C)nc2ncnn2c1N1CCCC(C(=O)NCCc2ccccc2)C1 (configuration not stated) | -0.11 | -0.41 | -10 | 18 | 0 | 3 | . | .
O=C1OCc2ccc(NC(=O)C3CCCCC3)cc21 | -3.3* | -1 | -4 | 19 | 3 | -2 | -36* | -69
CC(CN1CCOCC1)OC(=O)c1ccc(Br)cc1 (configuration not stated) | 34* | -0.59 | -2 | -17 | -4 | 4 | ? | -35
COc1cccc(C2/C(=C(\O)c3ccc(OC)c(OC)c3)C(=O)C(=O)N2c2cc(C)on2)c1 (configuration not stated) | 0.92 | 0.33 | -21 | -13 | -5 | -2 | . | .
Cc1cc(=O)[nH]c(Nc2c(C)n(C)n(-c3ccccc3)c2=O)n1 | -0.45 | 1.3 | -7 | -5 | 0 | -12 | . | .
CCOc1ccccc1OCCOCCN1CC(C)OC(C)C1 (configuration not stated) | 1.5 | 0.27 | -2 | 6 | 5 | -5 | . | .
CCOC(=O)c1ccc(NC(=O)C2=C(C)Nc3nc(CCCO)nn3C2c2ccc(OC)cc2)cc1 (configuration not stated) | -0.066 | 0.79 | -2 | 30 | 7 | 3 | . | .
O=C(NS(=O)(=O)c1ccc2c(c1)OCCO2)c1ccccc1 | -0.0019 | 0.066 | 1 | -1 | -1 | 1 | . | .
CCCNC(=O)C1CC(=O)N(c2ccc(OCC(=O)Nc3cc(C)cc(C)c3)cc2)C1 (configuration not stated) | -0.45 | 0.0049 | -34 | 1 | 1 | -3 | . | .
Nc1c(C(=O)NCC2CCCO2)c2nc3ccccc3nc2n1-c1ccccc1 (configuration not stated) | 11* | -2.7 | -3 | 30 | -362 | -6 | ? | -70
O=C(CCN1CCCCC1)Nc1ccc(Br)cc1 | -1.2 | -0.89 | -9 | 0 | -1 | -2 | . | .
CCS(=O)(=O)NCC(c1cccnc1)N1CCN(c2ccc(F)cc2)CC1 (configuration not stated) | 5.1* | -0.55 | -6 | 14 | -3 | -1 | -11 | -28
CCOC(=O)c1oc2cccc(O)c2c1CN(Cc1ccccc1)C(C)=O | 2.6* | 0.73 | -8 | 5 | 0 | -5 | ? | -44
COc1cccc(C2C=C(c3ccc(OC)cc3OC)Nc3nnnn32)c1 (configuration not stated) | 3.3* | 0.62 | 4 | -5 | -25 | -12 | 37 | 8.4
O=C(NCN1C(=O)C2C3C=CC(C3)C2C1=O)OC1CCCCC1 (configuration not stated) | -0.38 | 0.13 | -1 | 7 | 4 | -2 | . | .
COCC(=O)N(Cc1ccco1)c1nnc(C2CCOC2)s1 (configuration not stated) | -0.11 | -0.42 | -7 | 6 | 6 | -3 | . | .
SMILES | M1 agonist | M1 antagonist | Cdc25B inh | DUSP1 inh | MMP13 inh | Hsp90 block | M1 ag confirm | M4 agonist ctr
COc1ccccc1C(=O)NC(=Nc1nc2ccccc2o1)NC(=O)c1ccccc1OC | 6.4* | -0.46 | 11 | -27 | -6 | -2 | ? | -50
CCOC(=O)Cc1csc(NC(=O)c2ccc3c(c2)OCO3)n1 | -2.3* | -1.2 | 2 | -2 | 2 | -8 | -21 | ?
CCOC(=O)C1=C(C)NC(SCC(=O)Nc2nc(C)cs2)=C(C#N)C1c1cccs1 (configuration not stated) | 0.014 | 0.036 | -16 | -19 | -10 | -5 | . | .
O=C1CCC(c2ccccc2)N1C(=O)c1cccnc1 (configuration not stated) | -0.74 | -0.36 | -1 | 4 | 2 | -1 | . | .
O=C(Cc1ccc(Br)cc1)N1CCCCCC1 | 0.43 | 0.51 | -6 | 5 | 7 | -8 | . | .
CC(=O)Nc1ccc(S(=O)(=O)n2nc(C)cc2C)cc1 | 0.016 | 0.55 | -5 | -19 | 4 | -1 | . | .
O=c1c(/C=N/O)coc2ccc3ccccc3c12 | -0.31 | -0.63 | 1 | -4 | -1 | -4 | . | .
COC(=O)c1sccc1NC(=O)c1csc(C)c1 | -0.48 | 0.057 | 0 | -8 | -2 | -1 | . | .
C=CCOC(=O)C1=C(C)OC(N)=C(C#N)C1c1ccc2c(c1)OCO2 (configuration not stated) | -0.071 | 0.44 | -6 | 12 | 0 | -1 | . | .
N=c1c(C(=O)NCc2ccco2)cc2c(=O)n3ccccc3nc2n1Cc1ccc(Cl)cc1 | . | . | 6 | 20 | -93 | -8 | . | .
CCN=C1SC(CC(=O)Nc2ccccc2)C(=O)N1CC (configuration not stated) | 11* | -3.8* | -5 | -5 | -3 | 1 | ? | -56
CCOC(=O)C1CCN(c2c(N3CCCC(C(=O)OCC)C3)c(=O)c2=O)CC1 (configuration not stated) | 27* | -0.13 | -6 | -6 | 9 | 0 | 38 | ?
O=C(OCC#CCSc1nnc(-c2cccc3ccccc23)o1)c1cccs1 | 18* | -1.1 | -12 | 6 | 5 | -9 | ? | -30
CCOC(=O)C(O)(C1C(=O)CC(C)(C)CC1=O)C(F)(F)F (configuration not stated) | 0.6 | 0.00058 | -26 | -37 | -2 | 3 | . | .
